# Experimental data as given in PubChem BioAssay.
# The source made the active and inactive calls. Unless noted, no stated cut-off is given here; in the data, active means inhibition above about 80%; inactive means the rest.
# Legend:
# [1] = LFS_MB_P medulloblastoma growth inhibition, cell-based, chromothripsis tumors, cisplatin or BGB combos (AID 1671449); settings: LFS_MB_P medulloblastoma cells;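 further: cells exposed for 96 hours; 0% = vehicle DMSO and 100% = killing by high DMSO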
# [2] = HDN33 neuroblastoma growth inhibition, cell-based, chromothripsis tumors, cisplatin or BGB combos (AID 1671450); settings: HDN33 neuroblastoma cells, stronger effect = higher value;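 further: cells exposed to compound for four days; 0% = vehicle DMSO and 100% = cell killing by high DMSO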
# [3] = ICB984 medulloblastoma cell growth inhibition, synergistic combos for chromothripsis tumors, cisplatin or BGB combos (AID 1671451; call rule not given here;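 further: cells exposed for 96 hours before readout; 0% = vehicle DMSO and 100% = killing by high DMSO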); settings: ICB984 medulloblastoma cells, drug combinations, stronger effect = higher value
# [4] = LFS_MB_1R medulloblastoma cell growth inhibition, synergistic combos for chromothripsis tumors, cisplatin or BGB combos (AID 1671452); settings: LFS_MB_1R medulloblastoma cells, stronger effect = higher value;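 further: cells exposed for 96 hours before readout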
# [5] = HTB85 osteosarcoma cell growth inhibition, synergistic combos for chromothripsis tumors, BGB or cisplatin IC20 combos (AID 1671453); settings: HTB85 osteosarcoma cells, drug combinations, stronger effect = higher value;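 further: cells exposed for 96 hours before readout; 0% = vehicle DMSO and 100% = high DMSO killing control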
# [6] = CRL2098 osteosarcoma cell growth inhibition, synergistic combos for chromothripsis tumors, BGB or cisplatin IC20 combos (AID 1671454); settings: CRL2098 osteosarcoma cells, drug combinations, stronger effect = higher value;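 further: cells exposed for 96 h before readout; 0% = vehicle DMSO and 100% = killing by high DMSO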
# [7] = HD-MB03 medulloblastoma cell growth inhibition, synergistic combos for chromothripsis tumors, BGB or cisplatin IC20 combos (AID 1671455; in the data active means inhibition above about 83%;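 further: 0% = vehicle DMSO and 100% = high DMSO as cytotoxic control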); settings: HD-MB03 medulloblastoma cells, stronger effect = higher value
# [8] = UWB1.289 ovarian carcinoma cell growth inhibition, synergistic combos for chromothripsis tumors, BGB or cisplatin combos (AID 1671456); settings: UWB1.289 ovarian carcinoma cells, stronger effect = higher value;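 further: cells exposed to compound for four days; 0% = vehicle DMSO and 100% = killing by high DMSO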
# [9] = LFS_MB_2R medulloblastoma cell growth inhibition, synergistic combos for chromothripsis tumors, cisplatin combos (AID 1671457); settings: LFS_MB_2R medulloblastoma cells, stronger effect = higher value;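 further: cells exposed to compound for four days before readout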
# [10] = MDA-MB-436 breast carcinoma cell growth inhibition, synergistic combos for chromothripsis tumors, BGB or cisplatin combos (AID 1671458; call rule not given here;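 further: cells exposed for 96 hours; 0% = vehicle DMSO and 100% = killing by high DMSO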); settings: MDA-MB-436 breast carcinoma growth inhibition, drug combinations, stronger effect = higher value
# [11] = UWB1.289_BRCA1 ovarian cancer growth, cell-based, BGB or cisplatin combinations (AID 1671459); settings: UWB1.289 BRCA1 ovarian carcinoma, drug combinations, stronger effect = higher value
# [12] = human astrocyte viability loss, single and combined drugs, cytotoxicity control for chromothriptic childhood tumor combination screen, cell-based, BGB or cisplatin IC20 combos (AID 1671460); settings: Human astrocytes, drug combinations, stronger effect = higher value;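 further: cells exposed to compounds for 96 hours before viability readout; 0% = vehicle and 100% = killing control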
# [13] = growth inhibition of BT084 medulloblastoma cells, cell-based, ICGC_MB145, cisplatin and BGB IC40 combos (AID 1671461); settings: drug combinations, stronger effect = higher value;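 further: cells exposed to drugs for 96 hours; 0% = vehicle DMSO and 100% = high DMSO full killing control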
# [14] = growth inhibition of RCMB18 medulloblastoma cells, cell-based, cisplatin and BGB IC40 combos (AID 1671462); settings: stronger effect = higher value;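 further: cells exposed to compound for four days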
# [15] = growth inhibition of CRL1545 osteosarcoma cells, cell-based, cisplatin and BGB IC20 combos (AID 1671464); settings: stronger effect = higher value;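 further: cells exposed to compound for 96 hours before readout; 0% = vehicle DMSO and 100% = high DMSO killing control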
# [16] = at 0.5 µM, stronger effect = higher value
# [17] = measured here: combination with BGB IC20, at 0.005 µM
# [18] = measured here: combination with BGB IC40, at 0.005 µM
# [19] = measured here: combination with BGB IC40, at 0.05 µM
# [20] = measured here: combination with cisplatin, at 0.5 µM, stronger effect = higher value
# [21] = measured here: combination with cisplatin, at 5 µM, stronger effect = higher value
# [22] = measured here: with BGB IC20 combination, at 0.5 µM
# [23] = measured here: with cisplatin IC20 combination, at 0.5 µM
# [24] = measured here: 5 uM single agent, at 5 µM
# [25] = measured here: combination with cisplatin, at 0.5 µM
# [26] = measured here: combination with cisplatin, at 5 µM
# [27] = measured here: with BGB IC20, at 0.5 µM
# [28] = measured here: with BGB IC20, at 5 µM
# [29] = measured here: with cisplatin IC20, at 0.5 µM
# [30] = measured here: with cisplatin IC20, at 5 µM
# [31] = measured here: combination with BGB at IC20, at 0.5 µM
# [32] = measured here: combination with cisplatin at IC20, at 0.5 µM
# [33] = measured here: combo with BGB at IC20, at 0.5 µM
# [34] = measured here: combo with cisplatin at IC20, at 0.5 µM
# [35] = measured here: inhibition with BGB combination, at 0.05 µM
# [36] = measured here: inhibition with cisplatin combination, at 0.05 µM
# [37] = measured here: BGB combination, at 0.5 µM
# [38] = measured here: BGB combination, at 5 µM
# [39] = measured here: cisplatin combination, at 0.5 µM
# [40] = measured here: cisplatin combination, at 5 µM
# [41] = BGB combination, concentration series, at 5 µM
# [42] = cisplatin combination, concentration series, at 5 µM
# [43] = measured here: combo with BGB IC20, at 0.5 µM
# [44] = measured here: combo with cisplatin IC20, at 0.5 µM
# [45] = cisplatin combination, at 0.5 µM
# [46] = measured here: BGB IC40 combination 0.05 uM, at 0.05 µM
# [47] = measured here: BGB IC40 combination, at 0.05 µM
smiles,measurement,setting,value
Cn1cc(-c2cnn3c(N)c(Br)c([C@H]4CCCNC4)nc23)cn1,inhibition,[1]; [16],20.2% (inactive)
same,inhibition,[1]; [17],-7.68%
same,inhibition,[1]; [18],93.8%
same,inhibition,[1]; [19],11.8%
same,inhibition,[1]; [20],10.2%
same,inhibition,[1]; [21],-24.2%
same,inhibition,"[2]; BGB combo, at 5 µM",73.2%
same,inhibition,[2]; at 0.5 µM,22.3% (inactive)
same,inhibition,"[2]; cisplatin combo, at 5 µM",83.7%
same,inhibition,[2]; [22],9.52%
same,inhibition,[2]; [23],28.6%
same,inhibition,"[2]; single agent, at 5 µM",88.5%
same,inhibition,"[3]; BGB IC20 combo, at 0.005 µM",-13.9%
same,inhibition,"[3]; BGB IC40 combo, at 0.005 µM",-26.3%
same,inhibition,"[3]; BGB IC40 combo, at 0.05 µM",-14.6%
same,inhibition,[3]; at 0.5 µM,-16.3% (inactive)
same,inhibition,"[3]; cisplatin combo, at 0.05 µM",-20.5%
same,inhibition,"[3]; cisplatin combo, at 0.5 µM",-27.1%
same,inhibition,"[3]; cisplatin combo, at 5 µM",-5.82%
same,inhibition,[3]; [24],-16.1%
same,inhibition,[4]; at 0.5 µM,2.92% (inactive)
same,inhibition,[4]; [19],-16.9%
same,inhibition,[4]; [25],5.45%
same,inhibition,[4]; [26],-19.5%
same,inhibition,[5]; at 0.5 µM,-14.3% (inactive)
same,inhibition,[5]; [27],4.42%
same,inhibition,[5]; [28],66.4%
same,inhibition,[5]; [29],-18.4%
same,inhibition,[5]; [30],80.6%
same,inhibition,"[5]; single agent, at 5 µM",52.9%
same,inhibition,[6]; at 0.5 µM,-2.8% (inactive)
same,inhibition,[6]; [31],-24%
same,inhibition,[6]; [32],-3.06%
same,inhibition,[7]; at 0.5 µM,6.2% (inactive)
same,inhibition,[7]; [33],2.25%
same,inhibition,[7]; [34],17.7%
same,inhibition,[8]; at 0.5 µM,28.5% (inactive)
same,inhibition,[8]; [35],-6.38%
same,inhibition,[8]; [36],-4.25%
same,inhibition,[9]; at 0.5 µM,-5.31% (inactive)
same,inhibition,[9]; [25],-14.4%
same,inhibition,[9]; [26],-6.17%
same,inhibition,[10]; at 0.5 µM,29.3% (inactive)
same,inhibition,[10]; [37],21.8%
same,inhibition,[10]; [38],53.4%
same,inhibition,[10]; [39],36.8%
same,inhibition,[10]; [40],73.3%
same,inhibition,[11]; [41],103%
same,inhibition,[11]; at 0.5 µM,7.13% (inactive)
same,inhibition,[11]; [42],119%
same,inhibition,[12]; at 0.5 µM,-19% (inactive)
same,inhibition,[12]; [43],-17.5%
same,inhibition,[12]; [44],-30.9%
same,inhibition,[13]; at 0.5 µM,11% (inactive)
same,inhibition,[13]; [45],16.1%
same,inhibition,"[13]; cisplatin combination, at 5 µM",-105%
same,inhibition,[13]; [46],5.34%
same,inhibition,"[13]; single agent, at 5 µM",34.7%
same,inhibition,[14]; at 0.5 µM,4.28% (inactive)
same,inhibition,"[14]; cisplatin combo, at 5 µM",22.7%
same,inhibition,[14]; [47],-33.2%
same,inhibition,[14]; [25],-3.81%
same,inhibition,"[14]; single agent, at 5 µM",47.3%
same,inhibition,[15]; at 0.5 µM,79.7% (inactive)
same,inhibition,[15]; [22],73.9%
same,inhibition,[15]; [23],82.3%
same,inhibition,"[15]; single agent, at 0.05 µM",19%
same,inhibition,"[15]; single agent, at 5 µM",92.3%
Cc1c(Br)cc(NCC(=O)N/N=C/c2cc([N+](=O)[O-])ccc2O)cc1Br,inhibition,[1]; [16],4.38% (inactive)
same,inhibition,[1]; [17],-17.6%
same,inhibition,[1]; [18],-32.2%
same,inhibition,[1]; [19],-25.9%
same,inhibition,[1]; [20],-13.3%
same,inhibition,[1]; [21],49.2%
same,inhibition,"[2]; BGB combo, at 5 µM",40.5%
same,inhibition,[2]; at 0.5 µM,-0.34% (inactive)
same,inhibition,"[2]; cisplatin combo, at 5 µM",36.1%
same,inhibition,[2]; [22],-9.6%
same,inhibition,[2]; [23],14.3%
same,inhibition,"[2]; single agent, at 5 µM",47.8%
same,inhibition,"[3]; BGB IC20 combo, at 0.005 µM",-14%
same,inhibition,"[3]; BGB IC40 combo, at 0.005 µM",-19.6%
same,inhibition,"[3]; BGB IC40 combo, at 0.05 µM",-0.825%
same,inhibition,[3]; at 0.5 µM,-30.2% (inactive)
same,inhibition,"[3]; cisplatin combo, at 0.05 µM",-3.64%
same,inhibition,"[3]; cisplatin combo, at 0.5 µM",-27.9%
same,inhibition,"[3]; cisplatin combo, at 5 µM",-29.5%
same,inhibition,[3]; [24],-33%
same,inhibition,[4]; at 0.5 µM,-22.2% (inactive)
same,inhibition,[4]; [19],-11.7%
same,inhibition,[4]; [25],-16.8%
same,inhibition,[4]; [26],13.4%
same,inhibition,[5]; at 0.5 µM,-6.09% (inactive)
same,inhibition,[5]; [27],-1.02%
same,inhibition,[5]; [28],19.1%
same,inhibition,[5]; [29],-24.4%
same,inhibition,[5]; [30],5.29%
same,inhibition,"[5]; single agent, at 5 µM",37.4%
same,inhibition,[6]; at 0.5 µM,-42.4% (inactive)
same,inhibition,[6]; [31],-43.9%
same,inhibition,[6]; [32],-25%
same,inhibition,[7]; at 0.5 µM,-7.25% (inactive)
same,inhibition,[7]; [33],1.43%
same,inhibition,[7]; [34],-13.4%
same,inhibition,[8]; at 0.5 µM,5% (inactive)
same,inhibition,[8]; [35],-18.4%
same,inhibition,[8]; [36],-10.8%
same,inhibition,[9]; at 0.5 µM,-13% (inactive)
same,inhibition,[9]; [25],-18.6%
same,inhibition,[9]; [26],-37.8%
same,inhibition,[10]; at 0.5 µM,-18.5% (inactive)
same,inhibition,[10]; [37],-10.2%
same,inhibition,[10]; [38],25.8%
same,inhibition,[10]; [39],-39%
same,inhibition,[10]; [40],38.4%
same,inhibition,[11]; [41],59.1%
same,inhibition,[11]; at 0.5 µM,2.01% (inactive)
same,inhibition,[11]; [42],60.8%
same,inhibition,[12]; at 0.5 µM,9.92% (inactive)
same,inhibition,[12]; [43],11.5%
same,inhibition,[12]; [44],17.7%
same,inhibition,[13]; at 0.5 µM,-9.67% (inactive)
same,inhibition,[13]; [45],-1.86%
same,inhibition,"[13]; cisplatin combination, at 5 µM",27.3%
same,inhibition,[13]; [46],-3.3%
same,inhibition,"[13]; single agent, at 5 µM",6.62%
same,inhibition,[14]; at 0.5 µM,-19% (inactive)
same,inhibition,"[14]; cisplatin combo, at 5 µM",25.8%
same,inhibition,[14]; [47],-28.4%
same,inhibition,[14]; [25],22%
same,inhibition,"[14]; single agent, at 5 µM",8.19%
same,inhibition,[15]; at 0.5 µM,-4.87% (inactive)
same,inhibition,[15]; [22],-10.5%
same,inhibition,[15]; [23],-4.39%
same,inhibition,"[15]; single agent, at 0.05 µM",-22.9%
same,inhibition,"[15]; single agent, at 5 µM",44.6%
